These results are taken from PubChem BioAssay (NCI).

About 83,000 compounds went through this panel and 20% of them were active in at least one assay; those are over-represented in the sample as a whole.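 Note: values are percent growth. 100 is the growth of untreated cells, values between 100 and 0 indicate rising inhibition; between -100 and 0 indicates cell death.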 A number with no mark means an inactive call. Active and inactive are the calls of the source. How the source made its calls: active means growth percent below 10; inactive means the rest.

Common to all, as to assay: NCI-60 one-dose screen, 48 h (100 = growth as untreated, 0 = no growth, -100 = all killed)
The test system of assay [1] is NCI-H23 lung. To be noted: 10 µM unless noted.
Assay [2] relates to NCI-H226 lung. The note with it: 10 µM unless noted.
Assay [3] concerns MDA-MB-231 breast. To be noted: 10 µM unless noted.
The subject of assay [4] is SF-268 CNS. To be noted: 10 µM unless noted.
In assay [5] the test system is SF-539 CNS. The note with it: 10 µM unless noted.
The subject of assay [6] is HCT-15 colon. The note with it: 10 µM.
In assay [7] the test system is HT29 colon. The note with it: 10 µM unless noted.
In assay [8] the test system is SNB-75 CNS. To be noted: 10 µM unless noted.
Assay [9] concerns PC-3 prostate. The note with it: 10 µM unless noted.
Assay [10] relates to SK-MEL-5 melanoma. To be noted: 10 µM unless noted.
Assay [11] relates to UACC-62 melanoma. To be noted: 10 µM unless noted.
The test system of assay [12] is SK-MEL-28 melanoma. To be noted: 10 µM unless noted.
The test system of assay [13] is SN12C renal. The note with it: 10 µM unless noted.
The subject of assay [14] is ACHN renal. The note with it: 10 µM unless noted.
Assay [15] relates to OVCAR-8 ovarian. To be noted: 10 µM unless noted.
Assay [16] has as its system OVCAR-3 ovarian. The note with it: 10 µM unless noted.
The subject of assay [17] is NCI/ADR-RES ovarian. To be noted: 10 µM unless noted.
Assay [18] relates to MDA-MB-435 melanoma. The note with it: 10 µM unless noted.
Assay [19] deals with MCF7 breast. The note with it: 10 µM unless noted.
Assay [20] deals with KM12 colon. The note with it: 10 µM unless noted.

Consider `Nc1nc(N)c(-c2ccc(Cl)c(Cl)c2)c(/C=C/c2ccc(S(=O)(=O)F)cc2)n1`, for which the growth in [1] is 106%; in assay [2], 114%; in assay [3] it was 104%; in assay [4], 97.4%; in [5], 80.1%; in [6], 77.9%. Besides, the growth was 59.4% in assay [7]; 78.4% in assay [8]; 65% in assay [9]; 84.6% in assay [10]; 79.1% in assay [11]; 98.1% in assay [12]. The growth was 93.1% in assay [13]; 67.8% in assay [14]; 81.6% in assay [15]; 95.4% in [16]; 105% in assay [17]; 87.5% in assay [18]. Besides, the growth is 73.5% in [19] and 86.8% in assay [20].
Consider `CCC(CO)NC1CCCCC1` (stereo not drawn), for which the growth in assay [1] is 87.5%; in assay [2], 114%; in assay [3], 58%; in assay [4], 86.9%; in assay [5] it was 17.7%; in assay [6], 76.4%. Moreover, the growth is 5.74% (active) in [7]; 81.6% in assay [8]; 92.2% in assay [9]; 93.4% in assay [10]; 91.9% in [11]; 102% in assay [12]. Moreover, the growth in [13] was 75.8%; in [14] it was 84.7%; in assay [15] it was 78.9%; in assay [16], 100%; in assay [17] it was 80.9%; in assay [18] it was 74.2%. The growth in assay [19] is 63.4%; in assay [20] it was 54.6%.
On to `CC(C)(O)/C=C/C(=O)[C@](C)(O)[C@H]1[C@H](O)C[C@@]2(C)[C@@H]3CC=C4[C@@H](C=C(O)C(=O)C4(C)C)[C@]3(C)C(=O)C[C@]12C`, for which the growth was -40.1% (active) in assay [1]; -33.9% (active) in assay [2]; -25% (active) in assay [3]; -27.5% (active) in assay [4]; -53.6% (active) in assay [5]; -52% (active) in assay [6]. Besides, the growth is -31.1% (active) in assay [7]; -86.6% (active) in assay [8]; -58.8% (active) in assay [9]; -78.4% (active) in assay [10]; -29.9% (active) in [11]; 7% (active) in assay [13]. Besides, the growth is -29.9% (active) in [14]; -28.9% (active) in assay [16]; 12.2% in [17]; -52.1% (active) in [18]; 2.31% (active) in assay [19]; -60.9% (active) in assay [20].
For the compound `C[As](=O)(O)c1ccc(C(=O)O)cc1`, the growth in assay [1] was 110%; in assay [2], 99.7%; in assay [3] it was 102%; in [4], 110%; in assay [5] it was 102%; in assay [6], 99.2%. In addition, the growth was 108% in [7]; 90.2% in [8]; 97.9% in assay [9]; 108% in assay [10]; 101% in [11]; 106% in [12]. The growth in [13] was 107%; in assay [14], 114%; in assay [15], 101%; in assay [16], 121%; in assay [17], 108%; in assay [18], 98.4%. Further, the growth in [19] is 100%; in assay [20] it was 111%.
On to `Cc1cc(N(CCCl)CCCl)ccc1C=Nc1ccc2ccccc2c1`, for which the growth in [1] is 60.8%; in assay [2] it was -49.7% (active); in assay [3], 92%; in assay [4], 72.3%; in assay [5], 69%; in assay [6] it was 79.7%. Besides, the growth in [7] is 92%; in assay [8], 72%; in [9], 77.2%; in [10] it was 74.6%; in assay [11], 28.4%; in [12] it was 102%. Besides, the growth in assay [13] is 49.7%; in assay [14], 57%; in [15], 72.7%; in [16], 85.7%; in assay [17], 71.2%; in assay [18] it was 90.6%. Also, the growth was 40% in assay [19] and 87.6% in [20].
Consider `O=C1NC(=O)C(O)(C2(O)C(=O)NC(=O)NC2=O)C(=O)N1`, for which the growth in [1] was 103%; in assay [2] it was 99.5%; in assay [3], 91.2%; in assay [4], 91.6%; in [5], 88%; in [6], 107%. The growth is 104% in assay [7]; 94% in assay [8]; 89.2% in [9]; 86.7% in [10]; 87.2% in assay [11]; 109% in assay [12]. Also, the growth in assay [13] was 92.3%; in assay [14], 104%; in [15], 109%; in assay [16], 115%; in [17], 92.7%; in assay [18], 108%. For the same compound, the growth is 138% in [19] and 100% in assay [20].
For the compound `NC(=O)NC(=O)CI`, the growth in [1] was 95.5%; in assay [2], 95.1%; in [3], 94.9%; in [4] it was 101%; in [5], 109%; in assay [6], 85.7%. The growth was 99.1% in assay [7]; 106% in assay [8]; 98.5% in assay [9]; 93.9% in assay [10]; 86.7% in assay [11]; 89.5% in [12]. For the same compound, the growth is 85% in [13]; 84.7% in assay [14]; 101% in assay [15]; 102% in assay [16]; 99.4% in assay [17]; 98.2% in assay [18]. Moreover, the results for the growth in assay [19] and in [20] were 94.3% and 107%, respectively.
With `O=C(NCc1ccc([N+](=O)[O-])cc1)Nc1ccc(S(=O)(=O)F)cc1`, the growth in assay [1] is 81.3%; in assay [2], 63.7%; in assay [3], 80.4%; in [4] it was 89.9%; in [5], 88.3%; in assay [6], 87.1%. Also, the growth in assay [7] was 91.9%; in [8], 86.2%; in [9], 74.6%; in assay [10], 79.9%; in assay [11], 65.1%; in [12], 96%. For the same compound, the growth is 85.8% in assay [13]; 90.1% in [14]; 80% in assay [15]; 87% in assay [16]; 78.3% in assay [17]; 92.8% in assay [18]. Besides, the growth in [19] is 83.7%; in assay [20] it was 84.2%.
